In PubChem BioAssay (NCATS):
Where “and” joins values, the source holds several entries; their conditions need not be identical. Equal entries are not always repeated. Records with an inconclusive call do not appear. Some structures have more than one record in an assay (separate samples or runs), and their calls can disagree. Calls of active or inactive are those of the source. Unless noted, calls follow the shape of the dose curve; as a rule, active = well fitted curve in either direction with a large enough effect (not every such curve was filed as active); inconclusive = small, poorly fitted or top-dose-only effect, or another doubt; inactive = flat fitted curve, though single readings scatter.

Experiments:
[1] = AP1 Signaling Pathway (AID 357);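 also: ME-180 reporter cells stimulated with EGF at its EC50 level; % is scaled to controls: 0 for no effect and ±100 for the full control effect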
How it was run: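 First, ME-180 AP-1-bla cells were cultured overnight at 37 °C in low-serum Opti-MEM. Next, titrated compounds with EC50 EGF were incubated 5 hours. Finally, CCF4 was added for 2.5 hours and the 460/530 nm ratio recorded.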

[2] = target: Cytochrome P450 1A2 (Homo sapiens) (UniProt P05177); experiment: p450-cyp1a2 (AID 410; calls by dose curve; also: potency is read from the fitted curve at half-maximal effect;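 as to activity change, negative = inhibition: -100% = full effect of reference inhibitor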)
How it was run: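 Read-out is luminescence from luciferin produced by CYP1A2 demethylation of Luciferin-ME (100uM, at Km). Detection reagent stopped the 60 min NADPH-dependent reaction; signals were normalized to 57 uM furafylline.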

[3] = NFAT Signaling Pathway (AID 444); conditions: Jurkat NFAT-bla M1, carbachol, beta-lactamase ratio, 5 h;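 also: carbachol stimulus at about its EC50 of 1 µM final; % is scaled to controls: 0 for no effect and ±100 for the full control effect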
How it was run: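 Read-out: CCF4 FRET ratio (460 nm/530 nm) after 1 h RT dye loading, used for %activity and AC50 from titration series. Cells: Jurkat NFAT-β-lactamase/M1 line, treated with compound plus 1 uM carbachol for 5 h, 37 °C.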

[4] = Stat Signaling Pathway (AID 446);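 also: ME-180 cervical cancer cells given 40 pM IL-6 alongside compound; SIE-controlled beta-lactamase reporter measured as 460/530 nm FRET emission ratio; % is scaled to controls: 0 for no effect and ±100 for the full control effect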
How it was run: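 Normalization used AC90 stimulation (300 pM IL-6) and AC90 inhibition (125 nM pan-JAK inhibitor at 40 pM IL-6). The underlying signal is SIE-driven beta-lactamase in ME-180 cells after 5 h IL-6 exposure with compound.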

[5] = target: Mitogen-activated protein kinase 10 (Mus musculus) (UniProt Q61831); experiment: JNK3 AlphaScreen Assay (AID 530);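 also: kinase came from lysate of stimulated human HepG2 cells; signal reports phosphorylation of biotinylated GST-cJun 1-79 at Ser73 with 10 µM ATP; % is scaled to controls: 0 for no effect and ±100 for the full control effect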
How it was run: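 Kinase buffer: 20 mM Tris-HCl pH 7.6, 10 mM MgCl2, 1 mM DTT, 0.1 mM Na3VO4, 0.01% Tween-20; ATP 10 uM. Substrate biotin-GST-cJun(1-79), enzyme from activated HepG2 lysates. Detection by Ser73 phospho-antibody AlphaScreen.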

[6] = qHTS Assay for Lipid Storage Modulators (AID 1519; calls by dose curve); conditions: Drosophila S3 cells, BODIPY lipid droplet/cell ratio, laser cytometry, cells loaded with oleic acid; for activity change, negative = inhibition: at 25.7 µM (top of the series)
How it was run: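 Cells seeded at 5,000 per well were treated with compounds over a concentration series and loaded with oleic acid (400 uM, as added). Lipid droplet fluorescence (488 nm excitation, 500-530 nm channel) was read by laser-scanning cytometry and normalized to 20 uM Triacsin C.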

[7] = target: Glucocorticoid receptor (Homo sapiens) (UniProt P04150); experiment: GR-GFP Redistribution (AID 450;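 active = compounds whose dose series gives a full or clear partial fitted curve of increased nuclear translocation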; also: potency is read from the fitted curve at half-maximal effect); conditions: U2OS GR-GFP nuclear translocation, laser cytometry, 2 h
[8] = target: Glucocorticoid receptor (Homo sapiens) (UniProt P04150); experiment: GR-EFC Redistribution (AID 451; calls by dose curve; also: potency is read from the fitted curve at half-maximal effect); conditions: CHO-K1 GR-EFC translocation, beta-gal luminescence, 2 h
How it was run: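 Translocation of GR-ED fusion to nuclear EA restores b-gal, read by luminescence after 1 h room-temperature detection. Engineered CHO-K1 biosensor cells, 1,000/well, exposed 2 h at 37 C to titrations up to 46 uM final.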

[9] = target: 3',5'-cyclic-AMP phosphodiesterase 4B (Homo sapiens) (UniProt Q07343); experiment: qHTS Assay for Inhibitors of PDE-IV (AID 607; active = well fitted activation curve with a large enough effect in the main read-out, with a control signal flat, not every such curve was filed as active; also: % of control where 0% means no effect)
How it was run: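 HEK293 ACTOne cells with CNG channel (1000/well), endogenous PDE4; membrane potential dye, compounds up to 22.9 uM final. Fluorescence Ex 535/Em 590; RO 20-1724 (100 uM final) as reference.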

[10] = target: Ubiquitin carboxyl-terminal hydrolase 1 (Homo sapiens) (UniProt O94782); experiment: Inhibitors of USP1/UAF1: Pilot qHTS (AID 504865; active = well fitted curve in the direction sought with a large enough effect; an effect the other way counts as inactive or inconclusive; also: nearly all actives have a fitted effect of over 35% in size; also: potency is read from the fitted curve at half-maximal effect)
How it was run: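 Deubiquitinase activity followed as kinetic rhodamine fluorescence release from 150 nM Ub-Rho. 1 nM USP1/UAF1 with compound, after 15 min room-temperature preincubation, in HEPES pH 7.8 buffer containing TCEP, EDTA, BSA and Tween-20.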

[11] = target: Cytochrome P450 3A4 (Homo sapiens) (UniProt P08684); experiment: qHTS Assay for Activators of Cytochrome P450 3A4 (AID 885; active = well fitted curve in the direction sought with a large enough effect; an effect the other way counts as inactive or inconclusive; also: nearly all actives have a fitted effect of over 65% in size)
How it was run: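 Human CYP3A4 dealkylates Luciferin-PPXE to luciferin, which luciferase detection converts to light. Substrate was at its KM (25uM), buffer 200mM KPO4, reaction 60 min at RT.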

[12] = measured here: cell count channel max response
[13] = measured here: lipid channel max response

Ubiquitin carboxyl-terminal hydrolase 1 (Homo sapiens), sequence (O94782 whole entry, looked up): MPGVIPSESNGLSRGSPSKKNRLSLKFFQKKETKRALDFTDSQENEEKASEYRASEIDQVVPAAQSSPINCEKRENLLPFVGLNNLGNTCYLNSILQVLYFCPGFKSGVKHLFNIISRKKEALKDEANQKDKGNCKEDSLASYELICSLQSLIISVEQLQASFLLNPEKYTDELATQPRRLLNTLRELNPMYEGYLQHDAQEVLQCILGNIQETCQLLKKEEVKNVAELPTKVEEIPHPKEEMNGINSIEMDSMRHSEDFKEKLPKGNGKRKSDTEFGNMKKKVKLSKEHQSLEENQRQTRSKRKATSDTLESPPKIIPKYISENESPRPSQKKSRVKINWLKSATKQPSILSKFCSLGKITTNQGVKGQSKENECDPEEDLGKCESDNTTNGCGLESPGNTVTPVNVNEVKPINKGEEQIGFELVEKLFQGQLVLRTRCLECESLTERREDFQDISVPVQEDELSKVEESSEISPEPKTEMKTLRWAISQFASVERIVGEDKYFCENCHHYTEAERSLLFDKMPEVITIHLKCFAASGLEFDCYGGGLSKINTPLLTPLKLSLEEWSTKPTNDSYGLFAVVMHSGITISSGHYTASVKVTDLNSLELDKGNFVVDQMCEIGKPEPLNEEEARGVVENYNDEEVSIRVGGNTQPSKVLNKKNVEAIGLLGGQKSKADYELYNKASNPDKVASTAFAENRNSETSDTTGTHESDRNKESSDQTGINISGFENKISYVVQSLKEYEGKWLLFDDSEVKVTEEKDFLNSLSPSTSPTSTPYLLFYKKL
Cytochrome P450 3A4 (Homo sapiens), sequence (P08684 whole entry, looked up): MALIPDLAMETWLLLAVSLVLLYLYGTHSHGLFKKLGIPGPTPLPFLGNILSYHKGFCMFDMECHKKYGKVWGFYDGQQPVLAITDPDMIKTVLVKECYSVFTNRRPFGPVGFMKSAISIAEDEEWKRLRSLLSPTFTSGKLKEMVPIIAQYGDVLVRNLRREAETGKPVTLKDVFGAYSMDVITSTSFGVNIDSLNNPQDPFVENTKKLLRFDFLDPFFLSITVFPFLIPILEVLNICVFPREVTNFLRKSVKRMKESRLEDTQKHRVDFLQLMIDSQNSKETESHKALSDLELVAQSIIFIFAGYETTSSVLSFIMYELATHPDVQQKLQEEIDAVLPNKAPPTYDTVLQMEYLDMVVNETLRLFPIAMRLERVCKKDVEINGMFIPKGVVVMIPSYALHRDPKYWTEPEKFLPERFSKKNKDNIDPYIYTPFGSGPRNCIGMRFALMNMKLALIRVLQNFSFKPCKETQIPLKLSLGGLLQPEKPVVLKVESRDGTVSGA
Cytochrome P450 1A2 (Homo sapiens), sequence (P05177 whole entry, looked up): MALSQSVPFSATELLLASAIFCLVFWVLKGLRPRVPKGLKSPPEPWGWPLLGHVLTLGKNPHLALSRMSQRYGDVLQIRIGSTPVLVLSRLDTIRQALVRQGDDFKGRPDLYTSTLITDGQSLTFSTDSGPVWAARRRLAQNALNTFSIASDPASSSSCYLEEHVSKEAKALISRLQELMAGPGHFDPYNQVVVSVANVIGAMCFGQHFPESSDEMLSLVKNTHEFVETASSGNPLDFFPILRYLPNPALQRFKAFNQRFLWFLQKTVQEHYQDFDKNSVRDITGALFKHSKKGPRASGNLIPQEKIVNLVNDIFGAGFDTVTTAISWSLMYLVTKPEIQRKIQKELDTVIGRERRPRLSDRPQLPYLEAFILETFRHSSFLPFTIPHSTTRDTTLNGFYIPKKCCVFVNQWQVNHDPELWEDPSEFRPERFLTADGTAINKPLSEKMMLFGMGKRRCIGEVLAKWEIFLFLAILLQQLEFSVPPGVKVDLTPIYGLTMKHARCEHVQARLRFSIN
3',5'-cyclic-AMP phosphodiesterase 4B (Homo sapiens), sequence (Q07343 whole entry, looked up): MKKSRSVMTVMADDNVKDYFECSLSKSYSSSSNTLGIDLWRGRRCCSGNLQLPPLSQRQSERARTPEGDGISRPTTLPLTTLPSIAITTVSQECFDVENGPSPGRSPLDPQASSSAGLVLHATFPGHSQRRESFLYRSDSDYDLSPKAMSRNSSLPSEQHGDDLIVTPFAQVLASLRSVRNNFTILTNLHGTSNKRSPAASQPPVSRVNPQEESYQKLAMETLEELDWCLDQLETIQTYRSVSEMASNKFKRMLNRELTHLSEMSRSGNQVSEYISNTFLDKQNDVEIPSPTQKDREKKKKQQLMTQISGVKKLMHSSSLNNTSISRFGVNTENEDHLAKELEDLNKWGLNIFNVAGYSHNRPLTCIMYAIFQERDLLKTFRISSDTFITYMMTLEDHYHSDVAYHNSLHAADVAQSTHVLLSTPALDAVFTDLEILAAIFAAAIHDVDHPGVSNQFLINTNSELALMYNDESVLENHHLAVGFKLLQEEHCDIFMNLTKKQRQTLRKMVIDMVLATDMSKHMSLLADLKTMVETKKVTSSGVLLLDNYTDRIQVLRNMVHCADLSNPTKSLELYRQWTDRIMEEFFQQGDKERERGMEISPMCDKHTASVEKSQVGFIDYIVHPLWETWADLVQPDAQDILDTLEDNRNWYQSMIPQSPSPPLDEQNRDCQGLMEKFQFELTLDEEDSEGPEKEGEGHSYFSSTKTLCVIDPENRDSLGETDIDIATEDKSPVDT
Glucocorticoid receptor (Homo sapiens), sequence (P04150 whole entry, looked up, the tested form may be a part): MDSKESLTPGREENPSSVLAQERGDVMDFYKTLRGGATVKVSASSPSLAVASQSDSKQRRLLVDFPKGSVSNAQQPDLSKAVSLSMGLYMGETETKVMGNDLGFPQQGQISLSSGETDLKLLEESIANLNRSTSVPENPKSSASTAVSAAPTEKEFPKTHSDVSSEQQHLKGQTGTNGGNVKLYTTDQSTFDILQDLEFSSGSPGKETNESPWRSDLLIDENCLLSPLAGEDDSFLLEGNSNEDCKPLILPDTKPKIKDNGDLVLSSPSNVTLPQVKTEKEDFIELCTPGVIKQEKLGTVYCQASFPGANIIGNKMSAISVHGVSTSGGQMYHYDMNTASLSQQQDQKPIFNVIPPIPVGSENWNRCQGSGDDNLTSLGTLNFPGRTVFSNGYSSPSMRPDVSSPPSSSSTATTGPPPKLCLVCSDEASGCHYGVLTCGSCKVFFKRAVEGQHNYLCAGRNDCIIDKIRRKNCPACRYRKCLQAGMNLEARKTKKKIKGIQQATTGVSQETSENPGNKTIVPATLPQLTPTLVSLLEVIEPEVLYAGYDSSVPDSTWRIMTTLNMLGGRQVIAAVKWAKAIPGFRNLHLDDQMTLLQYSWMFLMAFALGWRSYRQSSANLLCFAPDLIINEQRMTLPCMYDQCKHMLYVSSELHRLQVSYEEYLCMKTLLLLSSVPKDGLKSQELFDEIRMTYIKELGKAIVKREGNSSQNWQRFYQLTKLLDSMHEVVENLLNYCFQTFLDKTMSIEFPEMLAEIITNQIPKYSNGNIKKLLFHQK

| Structure (SMILES) | outcome [1] | Potency [2] | activity change, negative = inhibition ([3]; at 17.2 µM (top of the series)) | outcome [4] | outcome [5] | activity change, negative = inhibition [6] | max response [6, 12] | max response [6, 13] | Potency [7] | Potency [8] | Potency [9] | Potency [10] | Potency [11] | activity change, negative = inhibition ([3]; at 38 µM (top of the series)) |
| --- | --- | --- | --- | --- | --- | --- | --- | --- | --- | --- | --- | --- | --- | --- |
| C[C@H]1CC[C@@]2(NC1)O[C@@H]1C[C@H]3[C@@H]4CC[C@@H]5C[C@@H](O)CC[C@@]5(C)[C@@H]4CC[C@]3(C)[C@@H]1[C@@H]2C | inactive | inactive | 1.76% (inactive) | inactive | inactive | -2.33% (inactive) | 0.178% | -2.87% |  |  |  |  |  |  |
| O=[N+]([O-])O[C@H]1CO[C@H]2[C@H]1OC[C@@H]2O[N+](=O)[O-] | inactive | inactive | -5.68% (inactive) | inactive | inactive | -2.81% (inactive) | -2.42% | -3.6% | > 20.6 µM (inactive) | > 20.6 µM (inactive) | inactive |  |  |  |
| CN1CCc2cc3c(cc2[C@@H]1O)OCO3 | inactive | inactive | -5.65% (inactive) | inactive | inactive | 0.396% (inactive) | 4.41% | 3.98% | > 20.6 µM (inactive) | > 20.6 µM (inactive) | inactive | inactive |  |  |
| C/C=C1\C[N@@+]2(C)CC[C@@]34C(=C(C=O)[C@H]1C[C@H]32)Nc1ccccc14 | inactive | inactive | -3.46% (inactive) | inactive | inactive | -2.98% (inactive) | -3.08% | -5.51% | > 20.6 µM (inactive) | > 20.6 µM (inactive) | inactive |  | inactive |  |
| CC(C)C[C@H]1C(=O)N2CCC[C@@H]2[C@@]2(O)O[C@](NC(=O)[C@@H]3C=C4c5cccc6[nH]cc(c56)C[C@@H]4N(C)C3)(C(C)C)C(=O)N12 | inactive | 12.6 µM (active) | -19.6% (inactive) | inactive | inactive | 1.16% (inactive) | -5.41% | -4.79% | > 20.6 µM (inactive) | > 20.6 µM (inactive) | inactive | 14.1 µM (active) | inactive |  |
| CN1Cc2c(ccc3c2OCO3)[C@@H]2[C@@H](O)Cc3cc4c(cc3[C@@H]21)OCO4 | inactive | 2.51 µM (active) and 794 nM (active) |  | inactive | inactive | 0.247% (inactive) | 0.16% | -1.15% | > 20.6 µM (inactive) and > 46 µM (inactive) | > 20.6 µM (inactive) and > 46 µM (inactive) | inactive | inactive | inactive |  |
| CC[N@+]1(C)CCC[C@@H](OC(=O)C(O)(c2ccccc2)c2ccccc2)C1 | inactive | inactive | -31.8% (active) | inactive | inactive | -4.06% (inactive) | -4.84% | -5.77% | > 20.6 µM (inactive) | > 20.6 µM (inactive) | inactive | inactive |  |  |
| CC(C)[C@@]1(NC(=O)[C@@H]2C[C@H]3c4cccc5[nH]cc(c45)C[C@@H]3N(C)C2)O[C@]2(O)[C@H]3CCCN3C(=O)CN2C1=O | inactive | inactive | -1.94% (inactive) | inactive | inactive | 1.9% (inactive) | 8.08% | 10.3% | > 20.6 µM (inactive) | > 20.6 µM (inactive) | inactive | inactive |  |  |
| CN1CC[C@]2(C)c3cc(O)ccc3N(C)[C@@H]12 | inactive | 15.8 µM (active) and 31.6 µM (active) |  | inactive | inactive | -1.57% (inactive) | -15.4% | -17.5% | > 46 µM (inactive) and > 20.6 µM (inactive) | > 46 µM (inactive) and > 20.6 µM (inactive) | inactive | 2.82 µM (active) | inactive |  |
| CS(=N)(=O)CC[C@@H](N)C(=O)O (some centres undefined) | inactive |  | -1.86% (inactive) | inactive |  | 0.596% (inactive) | 16.1% | 16% | > 46 µM (inactive) and > 20.6 µM (inactive) | > 46 µM (inactive) and > 20.6 µM (inactive) | inactive | inactive |  | 4.5% (inactive) |
| CCN1C[C@@]2(COC)[C@H]3[C@@H](OC)[C@H]4C1[C@@]3([C@H](OC)C[C@@H]2O)[C@H]1C[C@@]2(O)[C@@H](OC(=O)c3ccccc3)[C@@H]1[C@@]4(OC(C)=O)[C@H](O)[C@@H]2OC | inactive | inactive | -22.7% (inactive) | inactive | inactive | -1.64% (inactive) | -0.297% | -0.649% |  |  |  | inactive |  |  |
| CCN1C[C@]2(C)CC[C@H](O)[C@@]34[C@@H]5CC6[C@@H](OC)C[C@@](O)([C@@H]5[C@@H]6O)[C@H](C[C@@H]23)[C@H]14 | inactive | inactive | -2.56% (inactive) | inactive | inactive | -2.73% (inactive) | -6.13% | -11.4% | > 20.6 µM (inactive) | > 20.6 µM (inactive) | inactive | inactive |  |  |
| COc1cc2c(cc1OC)[C@H](C)NCC2 | inactive | inactive and 20 µM (active) | 4.97% (inactive) | inactive | inactive | -2.81% (inactive) | -4.52% | -9.32% | > 20.6 µM (inactive) and > 46 µM (inactive) | > 20.6 µM (inactive) and > 46 µM (inactive) | inactive | inactive |  |  |
| COc1ccc(OC)c([C@H](O)[C@H](C)N)c1 | inactive |  | 4.39% (inactive) | inactive | inactive | 1.13% (inactive) | 7.1% | 6.97% | > 46 µM (inactive) and > 20.6 µM (inactive) | > 46 µM (inactive) and > 20.6 µM (inactive) | inactive |  |  | 2.27% (inactive) |
